Screening results: PubChem BioAssay, several laboratories
LEDGF integ inh: blocks HIV-1 LEDGF/p75-dependent DNA integration | inhibition, % at 3.7 µM | AID 743269 | actives 0.64% (n = 370,000) | TR-FRET IN-LEDGF/p75 DNA integration, Eu/Cy5;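 active = inhibition above the screen-wide mean plus 3 SD, cut at about 13% in these data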;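 note: signal is the Cy5 over europium emission ratio at 671 and 618 nm; 0% = plate median of compound wells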
MBD2 DNA inh: MBD2-methylated oligo binding inhibition. Q9UBB5. TR-FRET, MBD2 binding to methylated oligonucleotide. inhibition, % at 4.4 µM. actives 0.31% (n = 370,000). AID 686964; in the data active = inhibition above about 13%
CASP6 VEID inh: blocks human caspase-6 cleavage activity; actives 0.53% (n = 350,000); P55212; inhibition, % at 12.5 µM; AID 686996; purified caspase-6, Z-VEID-R110 cleavage fluorescence;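 active = mean inhibition across replicates at least about 35%, with every replicate also reaching that limit, limit read from the data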;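 note: 0% = median of neutral control wells and 100% = no fluorescence left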
UHRF1 MBD2 ctr: UHRF1 methyl-DNA binding inhibition; Q96T88; UHRF1 binding to methylated oligo, TR-FRET; inhibition, % at 4.4 µM; actives 0.75% (n = 370,000); AID 687016; in the data active = inhibition above about 21%;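 note: UHRF1 SRA domain binding a hemimethylated CpG hairpin DNA probe; 0% = median of test compound wells and 100% = reference inhibitor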
Target sequence (Q96T88 whole entry, looked up, the tested form may be a part): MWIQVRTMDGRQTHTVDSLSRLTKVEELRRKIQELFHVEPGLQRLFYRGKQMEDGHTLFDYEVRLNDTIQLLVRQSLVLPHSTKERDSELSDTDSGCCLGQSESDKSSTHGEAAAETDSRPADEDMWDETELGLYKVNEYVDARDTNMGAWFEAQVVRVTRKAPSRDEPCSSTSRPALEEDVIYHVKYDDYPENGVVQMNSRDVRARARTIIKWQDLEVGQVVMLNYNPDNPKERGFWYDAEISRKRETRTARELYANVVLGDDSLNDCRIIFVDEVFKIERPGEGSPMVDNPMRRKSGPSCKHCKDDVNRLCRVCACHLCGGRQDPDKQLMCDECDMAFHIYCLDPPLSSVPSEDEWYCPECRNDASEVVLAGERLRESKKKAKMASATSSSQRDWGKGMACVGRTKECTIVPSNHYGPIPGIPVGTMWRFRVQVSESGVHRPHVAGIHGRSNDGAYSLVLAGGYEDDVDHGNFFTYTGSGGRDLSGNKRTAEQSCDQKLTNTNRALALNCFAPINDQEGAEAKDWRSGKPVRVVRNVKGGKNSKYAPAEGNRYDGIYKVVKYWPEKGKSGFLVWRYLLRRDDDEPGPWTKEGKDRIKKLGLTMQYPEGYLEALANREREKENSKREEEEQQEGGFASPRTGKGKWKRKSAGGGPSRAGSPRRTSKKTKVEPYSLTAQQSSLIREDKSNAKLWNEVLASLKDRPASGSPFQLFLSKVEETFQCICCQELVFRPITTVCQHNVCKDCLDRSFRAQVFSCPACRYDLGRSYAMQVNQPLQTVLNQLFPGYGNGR
IN multimer act: activates HIV-1 integrase multimerization in LEDGF counter-screen. activation, % at 7.7 µM. shares compounds with LEDGF integ inh. actives 17% (n = 2,000). AID 1053131. TR-FRET HIV-1 integrase multimerization, biochemical; in the data active = activation above about 8.9%
TR-FRET interf: optically interferes with TR-FRET readout in LEDGF counter-screen; TR-FRET optical interference counterscreen, HIV-1 IN multimerization; inhibition, % at 7.7 µM; 2,000 tested, under 10 active; AID 1053135; shares compounds with LEDGF integ inh;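 active = inhibition above the mean over all tested compounds plus 3 SD, which no compound reached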;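 note: 0% = integrase with antibodies and DMSO and 100% = antibodies without integrase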
LEDGF integ conf: confirmation of HIV-1 LEDGF/p75-dependent integration inhibitors; shares compounds with LEDGF integ inh; TR-FRET LEDGF/p75-dependent HIV-1 integration, biochemical; inhibition, % at 3.7 µM; actives 36% (n = 2,000); in the data active = inhibition above about 14%
Active calls of the source: *; / = not tested or not shown. Only some compounds are listed: those with a hit (about 1.4% of all), similar ones and a draw of the others.

SMILES	LEDGF integ inh	MBD2 DNA inh	CASP6 VEID inh	UHRF1 MBD2 ctr	IN multimer act	TR-FRET interf	LEDGF integ conf
COc1ccc(CN(C)C[C@H]2Oc3ccc(NC(=O)NC4CCCCC4)cc3C(=O)N([C@@H](C)CO)C[C@@H]2C)cc1	/	/	-1.7	/	/	/	/
COC(=O)[C@H]1C[C@H]2[C@@H]3CC[C@H]4C[C@@H](OC)CC[C@]4(C)[C@H]3CC[C@]2(C)[C@@]2(CCCO2)O1	49.3*	-3.7	2.0	0.9	1.2	-5.9	4.0
CC(C)(C)OC(=O)N1Cc2ccccc2C[C@H]1C(=O)NC1CCCC1	52.7*	0.6	1.1	-0.7	0.0	0.2	-1.6
O=C(C[C@H]1CC[C@@H]2[C@H](COC[C@H](O)CN2Cc2cc(F)ccc2F)O1)NCc1ccccc1	/	/	-3.5	/	/	/	/
Cc1ccc(NC(=O)C2CCCN2C(=O)NC2CCCCC2)cc1C (configuration not stated)	53.3*	2.4	2.2	6.3	-3.5	17.9	5.1
COc1ccc(N(CC(=O)Nc2ccc(OC)c(OC)c2)S(=O)(=O)c2ccccc2)cc1Cl	5.8	0.5	0.6	7.1	/	/	/
CC(C)NC(=O)Nc1ccc2c(c1)CC(=O)N([C@H](C)CO)C[C@@H](C)[C@@H](CN(C)S(=O)(=O)c1ccccc1)O2	/	/	-7.4	/	/	/	/
CN=c1scc(C)n1/N=C/c1ccc(O)c(O)c1O	57.1*	3.8	/	5.5	33.4*	-168.4	39.7*
O=C(NCCOc1ccccc1)C(=O)c1c[nH]c2ccccc12	30.4*	-1.1	0.2	-0.5	3.3	-12.0	-5.4
O=C(NCC1CC1)[C@H]1[C@H](CO)[C@H]2Cn3c(ccc(C4=CCCCC4)c3=O)[C@H]2N1Cc1ccccc1F	/	/	0.5	/	/	/	/
Cc1ccc(S(=O)(=O)Nc2ccc3c(c2)CC(=O)N([C@@H](C)CO)C[C@H](C)[C@@H](CN(C)Cc2ccc4c(c2)OCO4)O3)cc1	/	/	0.9	/	/	/	/
O=C1Nc2ccccc2/C1=N\N=C\c1ccc(O)c(O)c1	44.6*	-7.6	35.8*	-2.2	37.1*	-131.8	81.3*
CC(=O)NS(=O)(=O)c1ccc(NC(=O)/C=C/c2ccco2)cc1	29.6*	2.9	28.3	28.5*	2.7	-13.5	25.9*
COc1cccc(-c2ccc3c(c2)[C@@H]2[C@@H](CCN2S(=O)(=O)c2ccccc2OC)[C@H](CO)N3C)c1	/	/	-3.2	/	/	/	/
Cc1ccc(CNC(=O)c2cc3c(=O)n4ccccc4nc3n(Cc3ccco3)c2=N)cc1	15.5*	-4.5	0.0	-4.3	9.2*	-33.3	21.2*
CC(Sc1nnc(-c2ccccc2Br)o1)C(=O)N1CCOCC1 (configuration not stated)	22.8*	-6.8	-4.1	-0.7	-1.6	7.9	-4.2
COc1ccc(C(=O)CSc2nnc(-c3ccco3)c(-c3ccco3)n2)cc1	15.3*	2.6	-0.1	3.0	13.2*	-47.4	41.5*
CCOc1ccc(S(=O)(=O)NCCC(=O)N2CCN(c3ncccn3)CC2)cc1	76.7*	3.3	1.4	-2.1	1.4	-6.9	3.4
C/C=C/c1ccc2c(c1)O[C@H](CN(C)C(=O)CC)[C@H](C)CN([C@H](C)CO)S2(=O)=O	/	/	-1.9	/	/	/	/
NC(=O)CN1CCN(c2ccccc2F)CC1	1.4	-1.7	/	-0.3	/	/	/
CCCNC(=O)c1cc(C2CCCN(S(=O)(=O)c3cccc4cccnc34)C2)on1 (configuration not stated)	37.0*	0.5	-2.0	-0.8	-4.1	14.6	0.7
COc1ccccc1Cc1c(-c2ccc(C)cc2)nc2ccc(C)cn12	5.6	3.0	2.1	14.3	/	/	/
Cc1ccc(Cc2c(-c3ccc(Br)cc3)nc3ccc(Cl)cn23)cc1	14.2*	-2.6	1.8	-1.4	-0.2	1.2	0.4
CCCNC(=O)C[C@H]1CC[C@@H]2[C@@H](COc3ccc(NC(=O)c4cccc(C(F)(F)F)c4)cc3C(=O)N2C)O1	/	/	0.0	/	/	/	/
CC(C)NC(=O)N(C)C[C@@H]1Oc2ccc(NC(=O)C3CC3)cc2CC(=O)N([C@H](C)CO)C[C@@H]1C	/	/	4.8	/	/	/	/
SMILES	LEDGF integ inh	MBD2 DNA inh	CASP6 VEID inh	UHRF1 MBD2 ctr	IN multimer act	TR-FRET interf	LEDGF integ conf
Cc1noc(C)c1S(=O)(=O)N(C)C[C@H]1Oc2c(NC(=O)C3CC3)cccc2C(=O)N([C@H](C)CO)C[C@H]1C	/	/	3.5	/	/	/	/
COc1ccc(CS(=O)(=O)CC(C)(O)c2ccc(Cl)cc2)cc1 (configuration not stated)	14.2*	-4.6	-2.4	-2.8	0.5	-1.6	0.1
O=c1c(O)c(-c2ccc(O)c(O)c2)oc2cc(O)ccc12	78.6*	-0.2	65.5*	-0.3	39.3*	-197.9	92.3*
Cc1cnc(C=NNC(N)=S)c2cccc(N)c12	16.5*	-3.8	66.4*	11.0	19.6*	-98.5	61.0*
Cc1ccc(S(=O)(=O)Nc2ccc3c(c2)CC(=O)N([C@H](C)CO)C[C@H](C)[C@@H](CN(C)C(=O)NC2CCCCC2)O3)cc1	/	/	0.1	/	/	/	/
C[C@H]1CN([C@@H](C)CO)C(=O)c2cccc(NC(=O)C3CCCCC3)c2O[C@H]1CN(C)S(C)(=O)=O	/	/	1.9	/	/	/	/
Nc1ccc(Br)c2cccnc12	54.1*	-15.4	30.3	4.1	1.2	-4.4	52.9*
C[C@H]1CN([C@@H](C)CO)C(=O)Cc2cc(NC(=O)CCCCCC(=O)Nc3ccccc3N)ccc2O[C@H]1CN(C)S(=O)(=O)c1ccccc1	/	/	0.3	/	/	/	/
COc1ccc(NC(=O)N2CC(=O)N3[C@@H](CO)[C@H](c4ccc(-c5ccc(C)cc5)cc4)[C@@H]3C2)cc1	/	/	1.6	/	/	/	/
Cc1cc(SCC(=O)NCCN2C(=O)CSC2=O)nc2c(C)cccc12	23.1*	1.9	/	2.4	6.0	-30.1	0.9
C[C@H](NC(=O)C[C@H]1C=C[C@@H](NC(=O)CN2CCOCC2)[C@@H](CO)O1)c1ccccc1	/	/	4.7	/	/	/	/
CCCCCn1c(=O)[nH]c2cc(C(=O)N3CCN(c4ccc(C(C)=O)cc4)CC3)ccc2c1=O	-5.2	3.9	1.1	1.0	/	/	/
COc1ccc(S(=O)(=O)N(C)C[C@@H]2Oc3ccc(NS(=O)(=O)c4c(C)noc4C)cc3C(=O)N([C@H](C)CO)C[C@@H]2C)cc1	/	/	1.7	/	/	/	/
N#CCCn1[nH]c(-c2ccccc2)cc1=O	27.5*	11.4	/	17.8	6.7	-23.4	6.0
COc1cc(OC)c2c(c1O)OC(c1ccccc1)CC2=O (configuration not stated)	28.5*	5.8	39.6*	-0.8	35.5*	-126.5	31.6*
C[C@@H]1CCCCO[C@@H](CN(C)Cc2ccc(Cl)c(Cl)c2)[C@@H](C)CN([C@@H](C)CO)C(=O)c2cc(NC(=O)C3CCCCC3)ccc2O1	/	/	1.1	/	/	/	/
COCC(=O)N1CCC2(CC1)CN(Cc1nccs1)[C@H](CO)c1c2c2ccc(OC)cc2n1C	/	/	-0.6	/	/	/	/
O=C(N[C@H]1CC[C@@H](CCNC(=O)C2CCCCC2)O[C@@H]1CO)c1ccccn1	/	/	0.1	/	/	/	/
